# The full list was thinned out, with hits kept by preference.
# CD40 NFkB inh – CD40 pathway inhibition in BL2 cells | BL2 NF-kB luciferase reporter, CD40L-induced, 4 h | inhibition, % at 10 µM | 83,000 compounds, 0.94% hits | AID 1053188;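 active = mean inhibition of at least 50% with a set share of replicates also reaching that level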;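 also: 0% = neutral control wells and 100% = IKK inhibitor VII at 50 µM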
# Numbers without * were called inactive; ! = a repeat was not active; [ ] = dose if it differs, or a comment.
SMILES,CD40 NFkB inh
Cc1[nH]c2ccccc2c1C(c1ccncc1)N1CCN(c2ccccn2)CC1 (centres undefined),-3
Cc1ccc(NC(=S)NNC(=S)Nc2ccc(C)cc2)cc1,-42
CCN1C(=O)C(CC(=O)Nc2ccc(F)cc2)N(Cc2ccco2)C1=S (centres undefined),37*
O=C(C1CCOCC1)N1CC(=O)N2[C@H](C1)[C@@H](c1ccc(/C=C/c3ccccc3)cc1)[C@@H]2CO,-14[25 µM]
CCSc1nc2ccc(C)cc2cc1C#N,-10
O=C(NC1=NCCS1)c1ccc(OCC2CCCO2)cc1 (centres undefined),6
C=C1C(=O)OC2C1C(OC(=O)C(C)=CC)CC(=C)C1C(O)C3OC3(C)C21O (centres undefined),33
Cn1cnc(CCNC(=O)C[C@@H]2CC[C@@H]3[C@H](COC[C@H](O)CN3C(=O)Nc3ccc(C(F)(F)F)cc3)O2)c1,5[25 µM]
C[C@@H]1CN(C)C(=O)c2cccc(N(C)C)c2O[C@H]1CN(C)C,0
Cc1ccc(-n2ccnc(SCC(=O)NCCc3ccccc3)c2=O)cc1F,54*
COCCCNc1ccn2nc(-c3cc(OC)c(OC)c(OC)c3)cc2n1,1
CCC(=O)NC(c1ccc(OC)cc1)c1cc(Cl)c2cccnc2c1O (centres undefined),8
O=C(COC(=O)CCN1C(=O)c2cccc([N+](=O)[O-])c2C1=O)NCc1ccccc1,6
N#C[C@H]1[C@@H](c2ccc(C#CC3CCCCC3)cc2)[C@H](CO)N1C(=O)Nc1ccc(F)cc1,55*[25 µM]
CC(=O)C1CCC2C3CCC4CC(OC(=O)CCC(=O)O)CCC4(C)C3C(=O)CC12C (centres undefined),11
CCCNC(=O)N1[C@@H](C#N)[C@@H](c2ccc(-c3cccnc3)cc2)[C@@H]1CO,6[25 µM]
O=C(Nc1ccc(C(F)(F)F)cc1)Nc1ccc2c(c1)[C@H]1C[C@H](CC(=O)N3CCc4ccccc4C3)O[C@@H](CO)[C@H]1O2,6[25 µM]
N#Cc1cnc(Nc2nc3ccccc3o2)nc1-c1ccccc1,-20
CC(C)CC#Cc1ccc([C@H]2[C@H](CO)N3C(=O)CN(C(=O)c4ccccn4)C[C@@H]23)cc1,-14[25 µM]
CO[C@H]1CN(C)C(=O)c2cc(NS(C)(=O)=O)ccc2OC[C@@H](C)N(C(=O)C2CCCC2)C[C@@H]1C,-24
FC(F)(F)c1cccc(CN2[C@@H]3CNC[C@H]2[C@@H]3c2ccc(-c3cccnc3)cc2)c1,4[25 µM]
O=C(Cc1ccccc1)N1CC[C@@H]2[C@@H](CO)Nc3ccc(C#Cc4cccc(F)c4)cc3[C@@H]21,2[25 µM]
COC(=O)C(CC(C)C)NC(=O)C(N)Cc1ccccc1 (centres undefined),12
O=C(C[C@@H]1CC[C@H](NC(=O)C2CC2)[C@H](CO)O1)Nc1ccccc1,6[25 µM]
COc1ccc(OCCOCCN2CCOCC2)cc1,17
SMILES,CD40 NFkB inh
Cc1cc(NCCCn2ccnc2)n2ncc(-c3ccccc3)c2n1,88*
O=C1CNC[C@@H]2[C@@H](c3ccc(-c4ccccc4F)cc3)[C@@H](CO)N12,4[25 µM]
N#CC1(NC(=O)Cn2ncc(Cl)c(Cl)c2=O)CCCCC1,119*
CC(C)C(NC(=O)CN1C(=O)c2ccccc2S1(=O)=O)C(C)C,-1
CO[C@H](CN(C)Cc1cc(F)ccc1F)[C@H](C)CN(C(=O)Nc1ccc(C(F)(F)F)cc1)[C@H](C)CO,53*[25 µM]
COc1ccc(S(=O)(=O)N(C)C[C@H]2Oc3ccc(NS(=O)(=O)c4c(C)noc4C)cc3C(=O)N([C@@H](C)CO)C[C@H]2C)cc1,-1[25 µM]
C[C@@H]1CN([C@H](C)CO)C(=O)Cc2cc(NS(C)(=O)=O)ccc2O[C@@H]1CN(C)Cc1ccc(C(=O)O)cc1,-1
CCCCn1c(=N)n(CC(=O)O)c2ccccc21,6
Cc1nc(N2CCN(C(=O)c3ccco3)CC2)c(C#N)c2c1CCCC2,-7
N#C[C@H]1[C@@H](c2ccc(C#CC3CC3)cc2)[C@@H](CO)N1C(=O)c1cccc(F)c1,2
C[C@H](CO)N1C[C@H](C)[C@H](CN(C)S(=O)(=O)c2ccc(C(F)(F)F)cc2)OCc2ccccc2-c2c(n(C)c3ccccc23)C1=O,2
COc1ccc(S(=O)(=O)Nc2ccc3c(c2)OC[C@H](C)NC[C@@H](C)[C@@H](OC)CN(C)C3=O)cc1,-6[25 µM]
COc1ccc2c3c(n(C)c2c1)[C@@H](CO)N(C(=O)c1ccncc1)CC31CN(C(C)=O)C1,1[25 µM]
C[C@H]1CN([C@@H](C)CO)C(=O)c2cc(-c3ccc(C(=O)N(C)C)cc3)cnc2O[C@H]1CN(C)C(=O)c1ccncc1,-2
O=C(C[C@@H]1C[C@@H]2c3cc(NC(=O)Nc4ccccc4F)ccc3O[C@@H]2[C@@H](CO)O1)NC1CCCCC1,-9[25 µM]
C[C@@H](O)C#Cc1ccc([C@@H]2[C@H](CO)N3CCCCN(C(=O)c4ccc5c(c4)OCO5)C[C@@H]23)cc1,6[25 µM]
Cc1cc(C(=O)COc2cccnc2[N+](=O)[O-])c(C)n1Cc1ccco1,-20
O=c1cc(-c2ccc(O)cc2)oc2ccc3ccccc3c12,102*
CC(C)OC(=O)N(C)C[C@H]1OCc2ccccc2-c2ccccc2C(=O)N([C@H](C)CO)C[C@@H]1C,-10
COc1cccc2sc(N3CCN(c4nc5ccccc5s4)CC3)nc12,5
COc1cc2oc(-c3ccc(O)cc3)cc(=O)c2c(OC)c1O,-18
CN1CCN(C(=O)C[C@@H]2CC[C@@H]3[C@@H](COc4ccc(NC(=O)C5CCC5)cc4C(=O)N3C)O2)CC1,9
CNC(=O)c1cc2c(s1)CCCCCC2,5
COc1cccc(-c2ccc([C@H]3[C@@H](CO)N4CCCCN(CC5CC5)C[C@@H]34)cc2)c1,7[25 µM]
O=C1c2cccc3c([N+](=O)[O-])ccc(c23)C(=O)N1Cc1cccnc1,84*
SMILES,CD40 NFkB inh
COc1cccc(C#Cc2ccc([C@@H]3[C@@H](C#N)N(C(=O)C4CCCC4)[C@@H]3CO)cc2)c1,-27
O=C(c1nnsc1S(=O)(=O)c1ccc(Cl)cc1)N1CCOCC1,97*
Cc1cc(Nc2nc3c(c(=O)n(C)c(=O)n3C)n2C)n(-c2ccc(Cl)cc2)n1,-5
COC(=O)c1ccccc1-c1c2ccc(=N)cc-2oc2cc(N)ccc12,49*
CN(C[C@H]1[C@H](c2ccccc2)[C@@H](CO)N1CC1CC1)C(=O)c1ccc(F)cc1,-10[25 µM]
O=C(CN1C(=O)C2CCCCC2C1=O)Nc1nc2ccc(F)cc2s1 (centres undefined),-5
CN(C)c1ccc(NC(=O)c2cnsn2)cc1,65*
O=C1CCCc2cnnn2COC[C@H](Cc2ccccc2)N1,-1[25 µM]
COc1cccc(C#Cc2ccc([C@H]3[C@@H](CO)N(C(=O)C4CCCC4)[C@H]3C#N)cc2)c1,-2
C[C@@H]1CN([C@@H](C)CO)C(=O)c2ccccc2-c2ccccc2CO[C@@H]1CN(C)Cc1ccc(Oc2ccccc2)cc1,62*[25 µM]
O=C(c1ccc([N+](=O)[O-])o1)N1CCN(c2nc3ccc(F)cc3s2)CC1,32*

# Screening data deposited in PubChem BioAssay by Broad Institute.
